# Screens (PubChem)
# Most compounds without a hit are left out; they make up all but 6.3% or so of the library.
# tim10-1 inh = inhibits growth of tim10-1 mutant yeast | S. cerevisiae tim10-1 ts strain growth, BacTiter-Glo, 24 h | inhibition, % at 20 µM | 2.2% of 330,000 active | AID 463190;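 active = inhibition of at least 40%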;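 also: mutant grown at 25 °C; 0% = DMSO wells with yeast and 100% = wells holding no yeast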
# tim23-1 inh = inhibits growth of tim23-1 mutant yeast. 1.3% of 330,000 active. inhibition, % at 20 µM. S. cerevisiae tim23-1 growth, BacTiter-Glo luminescence, 24 h. AID 463212;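 active = growth inhibition of the mutant yeast at or above 50%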;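 also: temperature-sensitive mutant grown at 25 °C; plate controls were DMSO-treated mutant yeast for no effect and medium wells lacking yeast for full effect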
# TIM10 inh = TIM10 yeast growth inhibition; S. cerevisiae TIM10 strain growth, BacTiter-Glo luminescence, 24 h; inhibition, % at 10 µM; 1.4% of 330,000 active; AID 463195;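 active = inhibition of 40% or more at the single tested concentration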;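 also: wild-type TIM10 isogenic control strain grown at permissive 25 °C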
# Mdm2 MdmX PPI = inhibitors of human Mdm2/MdmX interaction; SaOS-2 split-luciferase Mdm2/MdmX complementation, luminescence; inhibition, % at 8 µM; 3% of 330,000 active; AID 485346;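 active = inhibition of at least 50% at 8 µM in the primary screen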
# MPTP inh = blocks calcium-induced mitochondrial swelling; inhibition, % at 10 µM; 1.4% of 360,000 active; isolated mouse mitochondria, Ca2+ swelling absorbance, 30 min;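 active = inhibition of 50% or more, scaled per plate between neutral and stimulator controls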;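 also: 0% = DMSO wells given calcium and 100% = 1 mM EGTA wells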
# tim10-1 confirm = tim10-1 yeast growth inhibition, confirmed; S. cerevisiae tim10-1 ts strain growth, BacTiter-Glo, 24 h; AID 463213; shares compounds with tim10-1 inh; 56% of 7,400 active; inhibition, % at 20 µM;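 active = inhibition of yeast growth at or above a set limit in either of two repeat tests at 20 µM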;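 also: tim10-1 mutant grown at permissive 25 °C to find synthetic lethal compounds; 0% = DMSO yeast wells and 100% = medium wells without yeast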
# TIM10 conf = TIM10 yeast growth inhibition, confirmed; shares compounds with TIM10 inh; AID 463215; S. cerevisiae tim10 strain growth, BacTiter-Glo luminescence, 24 h; inhibition, % at 10 µM; 63% of 4,600 active;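 active = inhibition of yeast growth at or above a set limit in either of two replicates at 10 µM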;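 also: this counterscreen used the strain with wild-type TIM10; 0% = yeast with DMSO and 100% = medium wells lacking yeast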
# tim23-1 confirm = tim23-1 yeast growth inhibition, confirmed | shares compounds with tim23-1 inh | 83% of 4,400 active | inhibition, % at 20 µM | AID 463218 | S. cerevisiae tim23-1 growth, BacTiter-Glo luminescence, 24 h;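 active = inhibition above about 39% in either of two replicate wells at 20 µM, limit read from the data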;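 also: temperature-sensitive tim23-1 mutant grown at 25 °C; 0% = DMSO wells with yeast and 100% = medium wells without yeast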
# Mdm2 MdmX conf = confirmation of human Mdm2/MdmX interaction inhibitors | shares compounds with Mdm2 MdmX PPI | Mdm2-MdmX binding, luminescent assay | inhibition, % at 8 µM | 55% of 10,000 active | AID 489028; in the data active = inhibition above about 40%
# FLuc counter = full-length luciferase inhibition in Mdm2/MdmX counter-screen | inhibition, % at 8 µM | shares compounds with Mdm2 MdmX PPI | 77% of 6,200 active | AID 504607 | SaOS-2 full-length luciferase counterscreen, luminescence;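 active = mean inhibition at 8 µM reaching about 37%, which flags the compound as non-specific, limit read from the data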;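 also: p53-null SaOS-2 cells with luciferase driven by a doxycycline-inducible promoter; compound on cells about two nights before reading with doxycycline added after day one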
# Numbers without * were called inactive; nt = no result shown.
SMILES,tim10-1 inh,tim23-1 inh,TIM10 inh,Mdm2 MdmX PPI,MPTP inh,tim10-1 confirm,TIM10 conf,Mdm2 MdmX conf,FLuc counter,others
CC1CCC/C(=N\NC(=S)Nc2ccccc2)C1 (stereo unspecified),28,21,25,-5,0,nt,nt,nt,nt,
CCCCN(C(=O)CC1CCCCC1)c1c(N)n(CCCC)c(=O)[nH]c1=O,nt,nt,nt,nt,0,nt,nt,nt,nt,
O=C1NC[C@@H](CCCCN2C[C@H](Cc3ccc(O)cc3)N(CC3CCCCC3)C(=O)C2=O)N(CCC2CCCCC2)C1=O,nt,nt,nt,nt,-3,nt,nt,nt,nt,
COc1ccc(-c2n[nH]c(C)c2-c2cc(OC)ccc2O)cc1,18,7,2,-1,0,nt,nt,nt,nt,
CCC(C)Sc1cccc(-c2nc3ccc(C)cn3c2NCc2ccccc2)c1 (stereo unspecified),33,6,5,36,47,nt,nt,nt,nt,
Cc1ccc(OCC(=O)Nc2ccncc2)cc1C,nt,nt,nt,nt,14,nt,nt,nt,nt,
CC1=NNC(=O)/C1=C\c1cn(-c2ccccc2)nc1-c1ccc(Cl)cc1,83*,89*,89*,100*,-5,71*,89*,47*,3,tim23-1 confirm=68*
CCOC(=O)N1CCN(c2c(F)cc3[nH]c(=S)[nH]c3c2Br)CC1,57*,35,23,61*,-2,29,nt,58*,47*,
CC(C)NC(=O)OCc1c(COC(=O)NC(C)C)c([N+](=O)[O-])n2c1CCC2,nt,nt,nt,nt,-1,nt,nt,nt,nt,
COc1cc(CNC(=O)Nc2nnc([C@@H]3C[C@H](O)[C@@H](CO)O3)s2)cc(OC)c1OC,nt,nt,nt,nt,0,nt,nt,nt,nt,
Cc1ccc(C(=O)c2oc3ccc(Cl)cc3c2NC(=O)CN2CCN(C)CC2)cc1,49*,23,3,82*,1,17,nt,34,68*,
Cc1ccc([C@H]2C[C@@H](O)[C@H](n3cc(COC(=O)c4ccccc4)nn3)CN2C(=O)c2cccs2)cc1,nt,nt,nt,nt,-1,nt,nt,nt,nt,
Cc1ccc(C(=O)N/N=C\c2ccc(Br)o2)o1,-30,-4,-11,-10,0,nt,nt,nt,nt,
CC(C)[C@H](NC(=O)c1ccco1)C(=O)Nc1ccc(N2CCCCCC2)cc1,nt,nt,nt,nt,-1,nt,nt,nt,nt,
CC(=O)n1c2c(c3ccccc31)OC(N)=C(C#N)C2c1ccc(C(C)C)cc1 (stereo unspecified),42*,55*,35,59*,5,37*,nt,66*,131*,tim23-1 confirm=52*
NC(CCc1ccccc1)c1csc(Nc2nncc3ccccc23)n1 (stereo unspecified),nt,nt,nt,nt,4,nt,nt,nt,nt,
CSc1cccc(NC(=O)C2CCCN(c3ncnc4c3nc3n4CCCCC3)C2)c1 (stereo unspecified),48*,38,9,57*,3,4,nt,-23,nt,
Cc1nc2c3ccccc3nc(SCC(=O)c3ccc(Cl)cc3)n2n1,18,18,4,29,5,nt,nt,nt,nt,
CCc1nc(N2CCN(C(=O)c3ccccc3)CC2)c2c3c(sc2n1)CCCC3,29,6,7,22,0,nt,nt,nt,nt,
Cc1ccc(C)c(C(=O)O/N=C(\N)c2ccc(Br)cc2)c1,57*,86*,87*,57*,2,33*,87*,54*,104*,tim23-1 confirm=61*
COc1cc(SC)ccc1C(=O)Nc1nc2ccccc2[nH]1,90*,93*,88*,100*,0,91*,88*,99*,2,tim23-1 confirm=94*
Cc1nc(Nc2nc(-c3ccccc3)cc(=O)[nH]2)nc2ccccc12,43*,10,30,68*,-1,8,nt,45*,70*,
Cn1nc(-c2ccc(Cl)cc2)nc2c(=O)n(C)c(=O)nc1-2,93*,77*,95*,83*,nt,92*,99*,80*,20,tim23-1 confirm=80*
FC(F)(F)c1nnc(-c2ccccc2)nc1Sc1ccc(Cl)cc1,51*,62*,31,86*,0,49*,nt,34,16,tim23-1 confirm=47*
Cc1ccc(S(=O)(=O)c2c(C)nn(C(C)(C)C)c2OC(=O)c2ccc(Br)o2)cc1,50*,70*,42*,89*,0,37*,35*,60*,29,tim23-1 confirm=49*
SMILES,tim10-1 inh,tim23-1 inh,TIM10 inh,Mdm2 MdmX PPI,MPTP inh,tim10-1 confirm,TIM10 conf,Mdm2 MdmX conf,FLuc counter,others
CCN(CC)CCn1c2ccccc2c2cnc(N)c(C#N)c21,67*,41,86*,63*,-1,73*,86*,27,nt,
Cc1ccc(F)c(S(=O)(=O)NC(=O)C2(C)CCN2C(=O)Cc2ccsc2)c1 (stereo unspecified),nt,nt,nt,nt,1,nt,nt,nt,nt,
O=c1cc(-c2cccc(F)c2)oc2ccccc12,nt,nt,nt,nt,-1,nt,nt,nt,nt,
O=C(CCc1nc2sc3c(c2c(=O)[nH]1)CCCC3)NCCc1ccc(Cl)cc1,nt,nt,nt,nt,1,nt,nt,nt,nt,
COc1ccc(-c2oc3ccc(N4CCOCC4)cc3c2C#CC2(O)CCCCC2)cc1,41*,36,23,73*,1,12,nt,59*,54*,
C#CCNC(=O)c1cc2c(Br)ccc(Br)c2nc1N,nt,nt,nt,nt,1,nt,nt,nt,nt,
COc1ccc(-c2c[n+]3c4n2CCCCC4=C(c2ccccc2)C3)cc1,45*,37,36,67*,8,17,nt,17,nt,
COc1ccc(-c2cc(N)n(S(=O)(=O)c3c(F)c(F)c(F)c(F)c3F)n2)cc1OC,68*,70*,75*,81*,1,75*,74*,100*,-1,tim23-1 confirm=-23
COc1ccc(OC)c(S(=O)(=O)CC(=O)c2cc3ccc(OC)cc3oc2=O)c1,30,38,9,-17,0,nt,nt,nt,nt,
CCCCc1c(-c2ccc(F)cc2)ncn1CCc1ccccc1OC,nt,nt,nt,nt,2,nt,nt,nt,nt,
O=C(/C=C/c1ccccc1)/C=C/c1ccccc1,48*,59*,53*,95*,-1,49*,-29,22,nt,tim23-1 confirm=67*
Cc1ccc(C)c(Sc2ccc(NC(=O)CCl)cc2)c1,57*,74*,51*,67*,nt,55*,36*,30,nt,tim23-1 confirm=49*
Cc1ccc(-n2cccc2C(=S)N=P(N(C)C)(N(C)C)N(C)C)cc1,41*,26,46*,72*,1,26,14,50*,51*,
Nc1nc(SCc2ccc(Cl)cc2Cl)n[nH]1,10,19,7,4,-2,nt,nt,nt,nt,
CC(C)C#Cc1cnc2c(c1)C(=O)N([C@@H](C)CO)C[C@@H](C)[C@H](CN(C)Cc1cccc(F)c1)O2,nt,nt,nt,nt,0,nt,nt,nt,nt,
